From PubChem BioAssay (NCI)
This is part of a sample that, as a whole, favours compounds with a hit. Of some 83,000 tested, about 20% had one in any assay.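 Assay: single dose, 48 h. Readout: percent growth (0 = no net growth; negative = cell death). Active: <10.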 Unmarked numbers belong to inactive results. Active and inactive are the calls of the source.

Key:
Assay in all cases: NCI-60 one-dose screen, 48 h (100 = growth as untreated, 0 = no growth, -100 = all killed)
Settings in all cases: 10 µM unless noted
NCI-H23 lung = test system: NCI-H23 lung
NCI-H226 lung = test system: NCI-H226 lung
NCI-H322M lung = test system: NCI-H322M lung
HOP-62 NSCLC = test system: HOP-62 NSCLC
NCI-H460 lung = test system: NCI-H460 lung
HOP-92 NSCLC = test system: HOP-92 NSCLC
NCI-H522 lung = test system: NCI-H522 lung
A549/ATCC NSCLC = test system: A549/ATCC NSCLC
786-0 renal = test system: 786-0 renal
COLO 205 colon = test system: COLO 205 colon
DU-145 prostate = test system: DU-145 prostate
K-562 leukemia = test system: K-562 leukemia
MALME-3M melanoma = test system: MALME-3M melanoma
MDA-MB-231 breast = test system: MDA-MB-231 breast
RXF 393 renal = test system: RXF 393 renal
SF-268 CNS = test system: SF-268 CNS
SF-295 CNS = test system: SF-295 CNS
SF-539 CNS = test system: SF-539 CNS
UACC-257 melanoma = test system: UACC-257 melanoma
M14 melanoma = test system: M14 melanoma

Row | Compound | growth (NCI-H23 lung) | growth (NCI-H226 lung) | growth (NCI-H322M lung) | growth (HOP-62 NSCLC) | growth (NCI-H460 lung) | growth (HOP-92 NSCLC) | growth (NCI-H522 lung) | growth (A549/ATCC NSCLC) | growth (786-0 renal) | growth (COLO 205 colon) | growth (DU-145 prostate) | growth (K-562 leukemia) | growth (MALME-3M melanoma) | growth (MDA-MB-231 breast) | growth (RXF 393 renal) | growth (SF-268 CNS) | growth (SF-295 CNS) | growth (SF-539 CNS) | growth (UACC-257 melanoma) | growth (M14 melanoma)
1 | COc1cc2c(c(OC)c1OC)CCC(c1cccc(NC(=O)c3ccc(Br)cc3)c1)O2 (stereo not given) | 80.1% | 72.4% | 75.1% | 87.2% | 93.5% | 58.5% | 74.6% | 67.4% | 97.1% | 85.8% | 87.9% | 49.7% | 80.4% | 82.6% | 89% | 78.6% | 66.9% | 97.3% | 69.6% | 81.3%
2 | CCCCCCCC[C@@H]1N[C@@H](C(=O)OC)Cc2c1[nH]c1ccccc21 | 92.1% | 92.5% | 99.7% | 103% | 102% | 89.5% | 86.6% | 104% | 96.2% | 113% | 106% | 88.4% | 83% | 96.2% | 96.6% | 97.3% | 102% | 93.7% | 101% | 102%
3 | N=C(N)c1ccc(-c2ccc(-c3ccc(Cl)c(Cl)c3)s2)nc1 | 67.6% | 86.9% | -5.24% (active) | 36.6% | -61.6% (active) | 77.3% | -34.5% (active) | -45.6% (active) | -25.8% (active) | -40.5% (active) | -76.5% (active) | -23.4% (active) | 60.5% | -27.1% (active) | 79.5% | 46.8% | 0.36% (active) | 23.1% | 87.9% | 36.1%
4 | Clc1ccc2c(NC3CCC(N4CCOCC4)CC3)ccnc2c1 (stereo not given) | 62.2% | 68.9% | 101% | 66.7% | 81.8% | 48.7% | 80.8% | 74.5% | 70.6% | 81.4% | 90.9% | 48.6% | 89.3% | 81.7% | 90.3% | 108% | 47.1% | 91.4% | 56.6% | 84%
5 | O=C(c1ccncc1)N1N=C(c2ccc(Cl)cc2)C[C@H]1c1cn(-c2ccccc2)nc1-c1ccccc1 | 91.5% | 89.9% | 92.7% | 92.8% | 88.2% | 67% | 96.1% | 81.7% | 97.9% | 119% | 99.8% | 90.5% | 108% | 69.6% | 87.6% | 89.4% | 78.8% | 81.2% | 89.6% | 107%
6 | Cn1cc(-c2csc(-c3cn(C(=O)OC(C)(C)C)c4ccc(Br)cc34)n2)c2ccnc(Cl)c21 | 81.7% | 73.3% | 85.3% | 68.5% | 68.7% | 58.8% | 66.7% | 70.3% | 74.7% | 90.9% | 68.3% | 86.9% | 36.6% | 61.2% | 78.3% | 82.4% | 89.9% | 55.5% | 70.3% | 88.2%
7 | C#CCOC(=O)/C=C/c1cn(-c2ccccc2)nc1-c1ccc(OC)cc1 | 89.1% | 81.6% | 99.4% | 93% | 95.1% | 60.8% | 50% | 77.5% | 98.9% | 121% | 95.1% | 16.8% | 107% | 57.1% | 73.7% | 87.9% | 94.1% | 89.4% | 87.5% | 98.8%
8 | CC(=O)N1N=C(c2ccc(C(F)(F)F)c(F)c2)CC1c1[nH]c(C)c(C(=O)NCC(F)(F)F)c1C (stereo not given) | 78.8% | 56.3% | 74.6% | 64.9% | 52.1% | 52.4% | 94.8% | 55.8% | 13.1% | 112% | 85.5% | 97.6% | 43.5% | 38.8% | 31% | 60.7% | 70.9% | 56.3% | 91.6% | 78.8%
